# Target: Tubulin alpha-1C chain (UniProt Q9BQE3)
# Assay: cross-link between two proteins; cross-linking mass spectrometry
# Chain of UniProt Q9BQE3 (Q9BQE3 whole entry): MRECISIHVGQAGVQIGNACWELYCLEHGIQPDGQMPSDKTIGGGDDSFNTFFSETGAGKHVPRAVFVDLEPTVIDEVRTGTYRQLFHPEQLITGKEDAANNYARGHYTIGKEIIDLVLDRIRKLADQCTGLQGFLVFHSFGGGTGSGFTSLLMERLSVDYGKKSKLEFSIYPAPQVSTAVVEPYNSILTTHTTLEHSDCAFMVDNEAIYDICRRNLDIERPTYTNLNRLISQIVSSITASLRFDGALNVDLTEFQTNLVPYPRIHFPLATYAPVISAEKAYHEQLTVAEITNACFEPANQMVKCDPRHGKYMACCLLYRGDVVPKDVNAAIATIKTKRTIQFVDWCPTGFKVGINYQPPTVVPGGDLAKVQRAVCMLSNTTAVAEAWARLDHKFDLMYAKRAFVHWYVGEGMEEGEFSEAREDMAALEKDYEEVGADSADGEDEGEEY
substance,measurement,value
"Tubulin beta chain, P07437",listed as a hit,yes

# — publication PMC11442847
